These results are taken from ChEMBL document CHEMBL1961873, “Compounds: GSK PKIS; Assays: Nanosyn kinase panel” (2012).

In assay [1] the target is T1, Tyrosine-protein kinase ITK/TSK (Homo sapiens) (UniProt Q08881).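 Note: values are mean percent inhibition of ITK from the GSK PKIS screen.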
T1 sequence (whole entry): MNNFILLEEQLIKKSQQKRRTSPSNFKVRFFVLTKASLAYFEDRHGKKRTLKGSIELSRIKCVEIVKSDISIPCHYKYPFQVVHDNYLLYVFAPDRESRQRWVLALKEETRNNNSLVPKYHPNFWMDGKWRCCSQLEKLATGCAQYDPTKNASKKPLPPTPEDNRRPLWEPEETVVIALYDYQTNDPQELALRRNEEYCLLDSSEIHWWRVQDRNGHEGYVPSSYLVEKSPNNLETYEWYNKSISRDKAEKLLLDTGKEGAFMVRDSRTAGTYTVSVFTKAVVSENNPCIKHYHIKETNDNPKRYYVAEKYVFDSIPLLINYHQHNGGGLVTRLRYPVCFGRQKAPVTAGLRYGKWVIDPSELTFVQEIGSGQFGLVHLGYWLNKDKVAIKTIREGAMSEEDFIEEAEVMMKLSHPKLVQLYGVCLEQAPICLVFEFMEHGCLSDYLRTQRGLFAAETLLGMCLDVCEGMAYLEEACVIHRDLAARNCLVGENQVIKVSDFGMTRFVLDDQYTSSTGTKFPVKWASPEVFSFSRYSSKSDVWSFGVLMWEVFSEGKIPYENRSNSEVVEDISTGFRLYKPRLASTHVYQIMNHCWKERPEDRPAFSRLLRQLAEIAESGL
Conditions: at 1 µM.

For assay [2], the target named is Tyrosine-protein kinase JAK1 (Homo sapiens) (UniProt P23458). Conditions: at 0.1 µM.
For assay [3] the target is unchanged. The following applies: at 1 µM.
Assay [4] has as its target Tyrosine-protein kinase JAK2 (Homo sapiens) (UniProt O60674). Conditions: at 0.1 µM.
Assay [5] shares this target. The following applies: at 1 µM.
The target in assay [6] is T2, Tyrosine-protein kinase JAK3 (Homo sapiens) (UniProt P52333).
T2 sequence (whole entry): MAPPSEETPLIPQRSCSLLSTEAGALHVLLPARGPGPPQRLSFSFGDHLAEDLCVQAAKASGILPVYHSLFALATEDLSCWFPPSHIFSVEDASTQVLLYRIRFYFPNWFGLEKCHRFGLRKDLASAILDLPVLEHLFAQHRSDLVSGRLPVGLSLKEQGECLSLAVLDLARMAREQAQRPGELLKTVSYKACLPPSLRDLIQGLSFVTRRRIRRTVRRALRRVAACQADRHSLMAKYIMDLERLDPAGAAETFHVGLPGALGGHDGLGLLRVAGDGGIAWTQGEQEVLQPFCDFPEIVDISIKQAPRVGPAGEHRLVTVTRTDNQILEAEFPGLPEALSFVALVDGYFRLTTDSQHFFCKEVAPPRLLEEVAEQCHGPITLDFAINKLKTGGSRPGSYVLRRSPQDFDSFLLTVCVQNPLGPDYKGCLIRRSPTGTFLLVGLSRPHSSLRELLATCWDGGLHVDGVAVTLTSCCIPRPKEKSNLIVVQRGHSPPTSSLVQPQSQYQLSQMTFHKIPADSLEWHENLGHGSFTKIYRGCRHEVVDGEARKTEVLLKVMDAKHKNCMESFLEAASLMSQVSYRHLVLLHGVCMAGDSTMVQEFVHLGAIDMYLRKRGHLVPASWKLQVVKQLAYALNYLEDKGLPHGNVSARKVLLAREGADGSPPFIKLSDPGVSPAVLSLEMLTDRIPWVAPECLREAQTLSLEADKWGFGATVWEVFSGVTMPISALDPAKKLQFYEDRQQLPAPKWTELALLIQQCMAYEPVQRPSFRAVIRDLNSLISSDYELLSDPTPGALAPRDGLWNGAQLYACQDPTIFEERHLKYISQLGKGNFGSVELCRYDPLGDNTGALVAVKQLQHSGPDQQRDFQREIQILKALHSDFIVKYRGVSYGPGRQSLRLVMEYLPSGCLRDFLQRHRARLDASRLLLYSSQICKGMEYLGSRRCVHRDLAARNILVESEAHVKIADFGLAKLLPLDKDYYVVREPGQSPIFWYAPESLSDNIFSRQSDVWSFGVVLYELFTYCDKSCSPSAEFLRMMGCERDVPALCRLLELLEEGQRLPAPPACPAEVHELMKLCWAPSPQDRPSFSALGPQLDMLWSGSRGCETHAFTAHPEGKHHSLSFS
The following applies: at 0.1 µM.

Assay [7] has as its target T2, Tyrosine-protein kinase JAK3 (Homo sapiens). The following applies: at 1 µM.
The target in assay [8] is Vascular endothelial growth factor receptor 2 (Homo sapiens) (UniProt P35968). Conditions: at 0.1 µM.
Assay [9] shares this target. Conditions: at 1 µM.
Assay [10] addresses Mast/stem cell growth factor receptor Kit (Homo sapiens) (UniProt P10721). The following applies: at 0.1 µM.
For assay [11] the target is unchanged. Conditions: at 1 µM.
Assay [12] has as its system Mast/stem cell growth factor receptor Kit (Homo sapiens), P10721 [D816V]. Conditions: at 0.1 µM.
For assay [13] the test system is unchanged. Conditions: at 1 µM.
Assay [14] has as its system Mast/stem cell growth factor receptor Kit (Homo sapiens), P10721 [T670I]. Conditions: at 0.1 µM.
Assay [15] has the same test system. The following applies: at 1 µM.
For assay [16], the system named is Mast/stem cell growth factor receptor Kit (Homo sapiens), P10721 [V560G]. Conditions: at 0.1 µM.
Assay [17] shares this test system. Conditions: at 1 µM.
For assay [18], the target named is Tyrosine-protein kinase Lck (Homo sapiens) (UniProt P06239). Conditions: at 0.1 µM.
For assay [19] the target is unchanged. The following applies: at 1 µM.
Assay [20] deals with Leukocyte tyrosine kinase receptor (Homo sapiens) (UniProt P29376). Conditions: at 0.1 µM.
Chain of Leukocyte tyrosine kinase receptor (Homo sapiens) (P29376 whole entry): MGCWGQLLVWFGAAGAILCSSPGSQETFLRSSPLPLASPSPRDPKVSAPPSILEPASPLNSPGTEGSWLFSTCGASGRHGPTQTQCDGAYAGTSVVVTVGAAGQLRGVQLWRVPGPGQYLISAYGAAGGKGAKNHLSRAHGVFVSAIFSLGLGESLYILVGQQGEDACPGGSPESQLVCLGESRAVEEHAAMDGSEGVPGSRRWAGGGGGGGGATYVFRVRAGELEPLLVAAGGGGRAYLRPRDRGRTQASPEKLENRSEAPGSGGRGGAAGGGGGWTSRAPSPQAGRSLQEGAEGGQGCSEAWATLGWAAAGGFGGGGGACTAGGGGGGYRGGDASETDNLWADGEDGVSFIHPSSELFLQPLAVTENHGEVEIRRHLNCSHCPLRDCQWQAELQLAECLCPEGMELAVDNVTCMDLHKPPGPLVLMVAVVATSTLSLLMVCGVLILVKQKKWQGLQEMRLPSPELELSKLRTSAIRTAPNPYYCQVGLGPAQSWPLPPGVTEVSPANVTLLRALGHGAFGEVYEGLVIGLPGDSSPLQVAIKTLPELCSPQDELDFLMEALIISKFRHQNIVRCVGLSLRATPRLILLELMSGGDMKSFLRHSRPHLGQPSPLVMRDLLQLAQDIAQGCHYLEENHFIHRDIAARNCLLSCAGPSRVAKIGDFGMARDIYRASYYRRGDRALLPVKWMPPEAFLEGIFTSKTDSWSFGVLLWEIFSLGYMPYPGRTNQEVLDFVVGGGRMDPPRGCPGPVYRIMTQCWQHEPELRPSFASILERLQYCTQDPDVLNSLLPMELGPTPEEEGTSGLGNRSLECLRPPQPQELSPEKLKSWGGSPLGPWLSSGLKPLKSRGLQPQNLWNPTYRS

Chain of Tyrosine-protein kinase Lck (Homo sapiens) (P06239 2-509 limits assumed): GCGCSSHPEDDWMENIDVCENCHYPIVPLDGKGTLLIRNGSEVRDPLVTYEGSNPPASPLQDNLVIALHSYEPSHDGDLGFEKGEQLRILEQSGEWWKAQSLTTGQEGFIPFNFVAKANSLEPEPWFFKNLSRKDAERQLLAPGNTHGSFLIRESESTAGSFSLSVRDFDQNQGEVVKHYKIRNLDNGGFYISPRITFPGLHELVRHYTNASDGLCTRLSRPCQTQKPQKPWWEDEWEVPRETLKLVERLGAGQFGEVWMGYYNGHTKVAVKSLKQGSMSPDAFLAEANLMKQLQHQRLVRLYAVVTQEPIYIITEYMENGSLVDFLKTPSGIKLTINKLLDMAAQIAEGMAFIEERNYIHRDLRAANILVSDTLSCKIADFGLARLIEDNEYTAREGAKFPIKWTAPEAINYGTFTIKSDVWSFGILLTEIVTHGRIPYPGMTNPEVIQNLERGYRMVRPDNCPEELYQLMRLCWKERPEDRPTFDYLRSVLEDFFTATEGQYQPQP
Chain of Mast/stem cell growth factor receptor Kit (Homo sapiens), P10721 [T670I] (P10721 whole entry T670I): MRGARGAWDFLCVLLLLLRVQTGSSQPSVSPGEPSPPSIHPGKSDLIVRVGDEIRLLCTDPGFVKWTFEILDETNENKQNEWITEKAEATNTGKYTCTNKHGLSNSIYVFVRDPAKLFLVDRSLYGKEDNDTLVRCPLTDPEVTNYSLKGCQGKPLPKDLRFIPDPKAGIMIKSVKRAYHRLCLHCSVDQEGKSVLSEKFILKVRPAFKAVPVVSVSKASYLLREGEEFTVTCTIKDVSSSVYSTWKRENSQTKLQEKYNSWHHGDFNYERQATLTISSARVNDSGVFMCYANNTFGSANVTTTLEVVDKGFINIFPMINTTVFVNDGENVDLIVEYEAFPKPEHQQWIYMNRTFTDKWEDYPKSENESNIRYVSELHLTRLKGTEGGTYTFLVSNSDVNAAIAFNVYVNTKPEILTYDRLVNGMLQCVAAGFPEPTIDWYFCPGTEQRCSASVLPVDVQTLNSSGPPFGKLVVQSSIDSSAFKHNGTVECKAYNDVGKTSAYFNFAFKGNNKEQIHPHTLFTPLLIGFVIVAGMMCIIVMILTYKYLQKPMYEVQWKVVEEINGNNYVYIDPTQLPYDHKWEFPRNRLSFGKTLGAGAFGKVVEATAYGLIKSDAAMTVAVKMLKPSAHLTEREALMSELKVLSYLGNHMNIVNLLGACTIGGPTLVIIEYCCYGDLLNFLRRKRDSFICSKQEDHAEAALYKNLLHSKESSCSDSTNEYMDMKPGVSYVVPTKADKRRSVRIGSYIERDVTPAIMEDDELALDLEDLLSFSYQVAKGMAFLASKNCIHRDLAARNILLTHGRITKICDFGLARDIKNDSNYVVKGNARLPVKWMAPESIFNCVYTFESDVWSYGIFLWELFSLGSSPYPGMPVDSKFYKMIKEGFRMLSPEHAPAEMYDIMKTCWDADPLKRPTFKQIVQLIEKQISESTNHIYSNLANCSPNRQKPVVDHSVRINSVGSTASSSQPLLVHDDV
Chain of Mast/stem cell growth factor receptor Kit (Homo sapiens), P10721 [V560G] (P10721 whole entry V560G): as the sequence (P10721 whole entry T670I) above, with V560G, I670T counted along it
Chain of Tyrosine-protein kinase JAK2 (Homo sapiens) (O60674 whole entry): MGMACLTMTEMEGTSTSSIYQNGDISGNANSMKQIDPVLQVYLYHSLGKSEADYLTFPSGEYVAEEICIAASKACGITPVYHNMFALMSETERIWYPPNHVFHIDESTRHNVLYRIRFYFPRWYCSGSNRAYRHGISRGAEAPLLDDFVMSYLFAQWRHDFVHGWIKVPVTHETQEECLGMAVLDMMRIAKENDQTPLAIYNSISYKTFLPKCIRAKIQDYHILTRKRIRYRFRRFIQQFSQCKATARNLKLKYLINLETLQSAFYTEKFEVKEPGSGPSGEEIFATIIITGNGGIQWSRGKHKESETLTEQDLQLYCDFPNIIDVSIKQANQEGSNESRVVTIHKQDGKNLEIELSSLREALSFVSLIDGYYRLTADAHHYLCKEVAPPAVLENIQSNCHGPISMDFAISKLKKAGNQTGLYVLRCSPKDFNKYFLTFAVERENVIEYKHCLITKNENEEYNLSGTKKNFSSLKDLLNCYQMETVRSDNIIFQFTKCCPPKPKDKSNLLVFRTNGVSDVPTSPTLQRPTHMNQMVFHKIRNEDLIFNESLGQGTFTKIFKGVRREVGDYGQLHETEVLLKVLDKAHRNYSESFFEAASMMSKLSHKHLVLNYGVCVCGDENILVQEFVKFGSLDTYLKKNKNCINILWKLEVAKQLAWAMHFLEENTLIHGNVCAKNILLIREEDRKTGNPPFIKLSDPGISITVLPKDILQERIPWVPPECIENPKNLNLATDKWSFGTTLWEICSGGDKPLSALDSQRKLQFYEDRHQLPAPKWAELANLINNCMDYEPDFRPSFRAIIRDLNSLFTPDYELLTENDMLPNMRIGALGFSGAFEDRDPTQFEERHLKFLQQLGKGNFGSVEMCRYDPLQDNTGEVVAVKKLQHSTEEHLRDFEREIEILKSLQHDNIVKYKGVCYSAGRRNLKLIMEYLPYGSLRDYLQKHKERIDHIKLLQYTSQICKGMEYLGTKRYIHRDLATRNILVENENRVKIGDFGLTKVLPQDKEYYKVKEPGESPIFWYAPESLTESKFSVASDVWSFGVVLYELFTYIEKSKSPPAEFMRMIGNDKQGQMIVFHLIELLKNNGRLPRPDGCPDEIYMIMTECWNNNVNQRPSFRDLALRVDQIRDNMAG
Chain of Mast/stem cell growth factor receptor Kit (Homo sapiens) (P10721 whole entry): as the sequence (P10721 whole entry T670I) above, with I670T counted along it
Chain of Vascular endothelial growth factor receptor 2 (Homo sapiens) (P35968 whole entry): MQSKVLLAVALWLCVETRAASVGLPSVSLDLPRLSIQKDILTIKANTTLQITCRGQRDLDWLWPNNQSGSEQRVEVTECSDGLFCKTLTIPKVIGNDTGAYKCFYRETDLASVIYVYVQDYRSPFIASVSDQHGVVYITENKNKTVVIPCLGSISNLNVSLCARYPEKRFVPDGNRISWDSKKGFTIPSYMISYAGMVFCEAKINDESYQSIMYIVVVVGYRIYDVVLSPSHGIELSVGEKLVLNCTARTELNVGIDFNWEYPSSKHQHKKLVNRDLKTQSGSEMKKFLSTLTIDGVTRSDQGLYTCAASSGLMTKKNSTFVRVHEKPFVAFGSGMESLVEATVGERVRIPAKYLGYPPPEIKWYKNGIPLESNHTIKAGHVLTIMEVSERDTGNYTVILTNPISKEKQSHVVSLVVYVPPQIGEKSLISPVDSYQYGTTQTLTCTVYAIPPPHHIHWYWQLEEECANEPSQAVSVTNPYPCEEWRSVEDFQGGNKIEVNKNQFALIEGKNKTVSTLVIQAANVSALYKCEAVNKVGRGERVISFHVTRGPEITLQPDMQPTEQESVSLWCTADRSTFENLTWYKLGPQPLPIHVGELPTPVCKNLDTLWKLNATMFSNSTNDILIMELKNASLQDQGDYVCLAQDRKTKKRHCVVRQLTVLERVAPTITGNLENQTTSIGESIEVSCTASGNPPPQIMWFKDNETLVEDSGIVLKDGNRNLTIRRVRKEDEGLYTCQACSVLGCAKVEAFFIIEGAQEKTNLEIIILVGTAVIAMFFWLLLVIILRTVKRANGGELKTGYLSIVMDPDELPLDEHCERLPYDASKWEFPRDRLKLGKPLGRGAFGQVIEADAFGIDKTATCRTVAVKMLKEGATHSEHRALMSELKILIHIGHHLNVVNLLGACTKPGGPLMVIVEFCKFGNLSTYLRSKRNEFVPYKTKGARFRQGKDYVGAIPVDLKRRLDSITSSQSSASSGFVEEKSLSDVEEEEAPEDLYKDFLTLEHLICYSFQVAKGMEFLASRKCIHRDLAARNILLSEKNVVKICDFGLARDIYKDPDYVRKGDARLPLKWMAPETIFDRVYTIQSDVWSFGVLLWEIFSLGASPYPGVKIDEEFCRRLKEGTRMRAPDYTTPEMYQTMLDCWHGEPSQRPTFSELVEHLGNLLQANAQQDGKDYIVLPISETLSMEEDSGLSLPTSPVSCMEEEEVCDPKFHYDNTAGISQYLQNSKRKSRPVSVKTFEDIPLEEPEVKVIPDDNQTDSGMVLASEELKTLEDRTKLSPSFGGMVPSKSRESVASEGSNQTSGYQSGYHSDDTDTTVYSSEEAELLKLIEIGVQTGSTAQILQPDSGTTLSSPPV
Chain of Mast/stem cell growth factor receptor Kit (Homo sapiens), P10721 [D816V] (P10721 whole entry D816V): as the sequence (P10721 whole entry T670I) above, with I670T, D816V counted along it

The inhibition is the drop in the measured response relative to a control, in per cent. Take `COc1ccc(-c2nn3ncccc3c2-c2ccnc(Nc3ccc(Cl)c(C(F)(F)F)c3)n2)cc1`: the inhibition in [1] is 0.32%; in [2], 1.77%; in [3], 10.6%; in [4], -0.46%; in [5], -0.98%; in assay [6], -0.77%. Also, the inhibition in [7] was -0.67%; in assay [8], 1.69%; in [9] it was 4.52%; in assay [10], 1.4%; in [11] it was 8.96%; in assay [12], 0.87%. In addition, the inhibition in [13] is 4.92%; in [14] it was -0.64%; in assay [15], 1.14%; in [16], 0.89%; in assay [17] it was -0.17%; in [18] it was -0.04%. For the same compound, the figures for the inhibition in assay [19] and in [20] were 5.83% and 2.25%, respectively.
Take `[O-][S+]1CCN(Cc2ccc(-c3ccc4ncnc(Nc5ccc(OCc6ccccc6)c(F)c5)c4c3)o2)CC1`: the inhibition in assay [1] was 2.13%; in [2] it was 0.52%; in assay [3], 0.63%; in assay [4] it was 0.4%; in assay [5] it was 0.64%; in assay [6], 0.01%. The inhibition in [7] was -0.11%; in assay [8], 2.98%; in [9] it was 6.19%; in assay [10], 2.02%; in assay [11], 3.42%; in [12], 2.25%. Besides, the inhibition in [13] is -1.53%; in assay [14], 0.34%; in assay [15], 1.07%; in [16], -2.07%; in assay [17], -2.71%; in assay [18], 1.81%. Also, the values for the inhibition in assay [19] and in assay [20] were 7.89% and 2.21%, respectively.
In the case of `O=C1Nc2ccc(C(=O)c3ccco3)cc2C1=Cc1cc(Cl)c(O)c(Cl)c1`, the inhibition was determined as 3.21% in assay [1]; 5.2% in assay [2]; 7.05% in assay [3]; 2.07% in [4]; 6% in assay [5]; 12.7% in assay [6]. For the same compound, the inhibition came to 66.9% in assay [7]; 6.41% in assay [8]; 18.7% in assay [9]; 16.6% in assay [10]; 63.5% in [11]; 1.83% in [12]. Besides, the inhibition in [13] stood at 0.61%; in assay [14], 2.58%; in [15], 21.1%; in assay [16], 3.94%; in assay [17] it was 6.75%; in [18] it was 2.53%. Further, the inhibition in assay [19] came out at 12.8%; in [20], 9.03%.
As for `O=C1NC(=O)C(c2cccc(Cl)c2)=C1Nc1ccc(O)c(Cl)c1`, the inhibition was determined as 1.28% in assay [1]; 2.54% in assay [2]; 7.81% in [3]; 0.65% in assay [4]; 2.24% in assay [5]; 3.49% in assay [6]. In addition, the inhibition in assay [7] was 51.4%; in assay [8], 3.41%; in assay [9] it was 20.1%; in assay [10], -3.91%; in assay [11], -2.75%; in assay [12], 0.75%. For the same compound, the inhibition in [13] was -6.88%; in assay [14], -1.24%; in [15], -2.14%; in assay [16], -1.77%; in assay [17], 1.92%; in assay [18] it was 1.6%. Besides, the inhibition in assay [19] was 6.56%; in [20], 0%.
Take `Cc1ccc(NC(=O)c2ccnc(N3CCCC3)c2)cc1-c1ccc(C(=O)NCC2CC2)cc1`: the inhibition was -1.06% in [1]; 4.61% in [2]; 5.32% in [3]; 1.37% in assay [4]; 2.33% in [5]; -2.85% in assay [6]. Also, the inhibition in [7] came out at 2.32%; in assay [8] it was 9.55%; in [9], 10.2%; in assay [10], 5.54%; in assay [11], 2.92%; in assay [12], 2.61%. Moreover, the inhibition is 7.08% in assay [13]; 2.54% in assay [14]; 3.2% in assay [15]; 0.26% in assay [16]; 1.23% in [17]; -3.71% in [18]. In addition, the inhibition worked out at 1.56% in [19] and 2.27% in [20].
With `CN(C)c1cc2c(Nc3ccc4nc(Cc5ccccc5)[nH]c4c3)ncnc2cn1`, the inhibition in assay [1] is 1.51%; in assay [2], 5.67%; in assay [3], 8.16%; in assay [4], 2.34%; in assay [5] it was 1.44%; in assay [6] it was -1.29%. In addition, the inhibition is -1.24% in assay [7]; 7.5% in [8]; 10.4% in assay [9]; 4.97% in [10]; 19.2% in [11]; 7.07% in assay [12]. In addition, the inhibition in assay [13] came out at 7.56%; in assay [14], 2.88%; in [15], 6.63%; in assay [16] it was 1.39%; in assay [17], 7.78%; in assay [18] it was 7.36%. Further, the inhibition in assay [19] worked out at 33%; in assay [20], 6.47%.
